Results on eight molecules are retold here after PubChem BioAssay (Tox21).

The target of assay [1] is Peroxisome proliferator-activated receptor delta (Homo sapiens) (UniProt Q03181). Put plainly: qHTS assay to identify small molecule agonists of the peroxisome proliferator-activated receptor delta (PPARd) signaling pathway (AID 743212). In outline:
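GeneBLAzer PPARd UAS-bla HEK293H cells (beta-lactamase reporter under UAS control), plated and rested 5 h at 37 C, then exposed to compounds in DMSO at 37 C; LiveBLAzer B/G FRET substrate added, 2 h room temperature, fluorescence read.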
In general terms: Quantitative high-throughput screening tests each substance at several concentrations.

A short description of assay [2]: qHTS assay to identify small molecule antagonists of the peroxisome proliferator-activated receptor delta (PPARd) signaling pathway - cell viability counter screen (AID 743213; active means well fitted curve in the direction sought with a large enough effect in the repeat runs; an effect the other way counts as inactive or inconclusive; further: nearly all actives have a fitted effect of over 50% in size). In outline:
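HEK293H cells with the PPARd UAS-bla reporter, co-treated 17 h at 37 C with compounds and L165041 (300 nM final), were lysed with CellTiter-Glo. Luminescence indicated viable cell content.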

The target of assay [3] is Peroxisome proliferator-activated receptor delta (Homo sapiens) (UniProt Q03181). Briefly: qHTS assay to identify small molecule antagonists of the peroxisome proliferator-activated receptor delta (PPARd) signaling pathway (AID 743215; active means well fitted inhibition curve with a large enough effect in the signal ratio in the repeat runs, not every such curve was filed as active; the % refers to the signal ratio;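 further: cells stimulated with agonist L165041 at 300 nM final during compound exposure; series mostly up to about 62 µM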). In outline:
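PPARd-bla HEK293H cells (UAS-bla reporter) preincubated 5 h, then given compound plus 300 nM final L165041 agonist for 17 h at 37 C. Beta-lactamase activity read by LiveBLAzer B/G FRET substrate fluorescence after 2 h at room temperature.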

Assay [4] is described as follows: qHTS assay to identify small molecule agonists of the farnesoid-X-receptor (FXR) signaling pathway - cell viability counter screen (AID 743218; active means well fitted curve in the direction sought with a large enough effect in the repeat runs; an effect the other way counts as inactive or inconclusive; further: nearly all actives have a fitted effect of over 45% in size). In outline:
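FXR-UAS-bla HEK 293T cells exposed to compounds for 16 h at 37C. Cytotoxicity read in the same wells by CellTiter-Glo luminescence after 30 min at room temperature, following the beta-lactamase FRET read.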

The target in assay [5] is Bile acid receptor (Homo sapiens) (UniProt Q96RI1). Put plainly: qHTS assay to identify small molecule agonists of the farnesoid-X-receptor (FXR) signaling pathway (AID 743220; active means well fitted activation curve with a large enough effect in the signal ratio in the repeat runs, not every such curve was filed as active; the % refers to the signal ratio). In outline: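 Beta-lactamase reporter under UAS control in GeneBLAzer FXR HEK 293T cells (5000/well) measured with LiveBLAzer FRET substrate after 2 h at room temperature. Compound exposure lasted 16 h at 37C.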
Bile acid receptor (Homo sapiens), sequence (Q96RI1 whole entry, looked up): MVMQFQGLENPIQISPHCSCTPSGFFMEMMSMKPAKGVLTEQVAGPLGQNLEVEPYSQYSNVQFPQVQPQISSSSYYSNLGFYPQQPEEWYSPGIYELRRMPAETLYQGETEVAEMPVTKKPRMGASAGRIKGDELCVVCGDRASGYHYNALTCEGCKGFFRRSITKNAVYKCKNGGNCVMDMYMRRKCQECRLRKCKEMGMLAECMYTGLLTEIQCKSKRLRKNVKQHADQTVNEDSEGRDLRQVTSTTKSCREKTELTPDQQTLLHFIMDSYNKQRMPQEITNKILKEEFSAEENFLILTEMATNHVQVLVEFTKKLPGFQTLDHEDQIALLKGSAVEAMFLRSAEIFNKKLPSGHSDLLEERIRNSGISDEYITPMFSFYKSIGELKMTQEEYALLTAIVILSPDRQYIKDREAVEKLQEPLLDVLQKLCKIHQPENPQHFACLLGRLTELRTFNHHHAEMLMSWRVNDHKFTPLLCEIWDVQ

Assay [6] is described as follows: qHTS assay to identify small molecule antagonists of the farnesoid-X-receptor (FXR) signaling pathway - cell viability counter screen (AID 743221; active means well fitted cell-killing curve with a large enough effect in the repeat runs, not every such curve was filed as active; further: nearly all actives have a fitted effect of over 50% in size). In outline: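 Quantitative HTS of the Tox21 10K library run in parallel with the beta-lactamase reporter read. HEK 293T cells carrying a UAS-driven bla reporter got compound and 50 uM CDCA (final) for 16 h; ATP-based luminescence followed.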

Assay [7] has as its target Vitamin D3 receptor (Homo sapiens) (UniProt P11473). Briefly: qHTS assay to identify small molecule agonists of the vitamin D receptor (VDR) signaling pathway (AID 743222). In outline:
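VDR-bla cells plated 4 h at 37 C, then exposed to compounds for 16 h at 37 C. Beta-lactamase reporter activity measured by fluorescence after 2 h room-temperature loading with LiveBLAzer B/G FRET substrate.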

The target is the same in assay [8]. Briefly: qHTS assay to identify small molecule antagonists of the vitamin D receptor (VDR) signaling pathway (AID 743223; active means well fitted inhibition curve with a large enough effect in the signal ratio in the repeat runs, not every such curve was filed as active; the % refers to the signal ratio). In outline: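 Fluorescence from LiveBLAzer B/G FRET substrate, read after 2 h at room temperature, reflects beta-lactamase reporter activity in VDR-bla cells treated 16 h at 37C with compounds and agonist 1alpha,25-dihydroxyvitamin D3 (3 nM final).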

Assay [9] can be described thus: qHTS assay to identify small molecule antagonists of the vitamin D receptor (VDR) signaling pathway - cell viability counter screen (AID 743225; active means well fitted curve in the direction sought with a large enough effect in the repeat runs; an effect the other way counts as inactive or inconclusive; further: nearly all actives have a fitted effect of over 50% in size). In outline:
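Cells (VDR-UAS-bla HEK 293T) are plated, rested 4 h at 37C, dosed with compound and 3 nM final 1-alpha,25-dihydroxy vitamin D3, and incubated 16 h. Viability is taken from CellTiter-Glo luminescence in the reporter wells.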

The nature of assay [10]: qHTS assay to identify small molecule agonists of the NFkB signaling pathway (AID 1159509; active means well fitted curve in the direction sought with a large enough effect in the signal ratio in the repeat runs, not every such curve was filed as active; the % refers to the signal ratio; further: series mostly up to about 61 µM). In outline:
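After overnight attachment, reporter cells received test compounds, DMSO or positive controls and were incubated 5 hr at 37 C. FRET substrate was then added for 1.5 hr at room temperature before dual-emission fluorescence reading.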

The nature of assay [11]: qHTS assay to identify small molecule agonists of the NFkB signaling pathway - cell viability counter screen (AID 1159515). Further: series mostly up to about 61 µM; nearly all actives have a fitted effect of over 55% in size. In outline: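 NFkB-bla ME-180 cells, 2,000/well, plated overnight at 37 C; compound added for 5 hr at 37 C. Viability read in the same wells as the bla reporter, by CellTiter-Glo luminescence after 30 min at room temperature.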
Assay [12] can be described thus: qHTS assay to identify small molecule agonists of the endoplasmic reticulum stress response signaling pathway (AID 1159516; active means well fitted activation curve with a large enough effect in the signal ratio in the repeat runs, not every such curve was filed as active; the % refers to the signal ratio). In outline:
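CellSensor ESRE-bla HeLa cells, 1,500 per well, plated overnight, then exposed to compounds for 5 hr at 37 C. Beta-lactamase reporter read with LiveBLAzer B/G FRET substrate after 2 hr at room temperature, 405 nm excitation, 460 and 530 nm emission.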

A short description of assay [13]: qHTS assay to identify small molecule agonists of the endoplasmic reticulum stress response signaling pathway - cell viability counter screen (AID 1159517).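 Further: HeLa cells carrying an ER stress response element beta-lactamase reporter; series mostly up to about 61 µM; nearly all actives have a fitted effect of over 50% in size.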 In outline: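 Luminescence readout: CellTiter-Glo, 30 min RT, same wells as the ESRE-bla reporter read. HeLa ESRE-bla, 1,500 cells/well, o/n 37 C; cpd 5 hr 37 C/5% CO2.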
A short description of assay [14]: qHTS assay to identify small molecule agonists of the AP-1 signaling pathway - cell viability counter screen (AID 1159525). Further: nearly all actives have a fitted effect of over 55% in size. In outline: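 ME-180 AP-1-bla, 2500 cells/well, Opti-MEM + 0.5% dialyzed FBS; overnight 37 °C; cpd 15-pt titration, 5 h 37 °C; CellTiter-Glo 30 min RT; luminescence read; normalised to TOAB and DMSO controls.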
Assay [15] in a line: qHTS assay to identify small molecule agonists of the AP-1 signaling pathway (AID 1159526).
For assay [16], the target named is Retinoic acid receptor RXR-alpha (Homo sapiens) (UniProt P19793). Briefly: qHTS assay to identify small molecule agonists of the RXR signaling pathway (AID 1159527). Further: nearly all actives have a fitted effect of over 35% in size. Further: potency means the concentration at half of the fitted maximal effect. In outline:
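qHTS of the Tox21 10K library in GeneBLAzer RXR-alpha HEK 293T cells carrying a beta-lactamase reporter […]; 16 hr treatment, 9-cis retinoic acid as agonist control, FRET read-out.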

In assay [17] the target is Bile acid receptor (Homo sapiens) (UniProt Q96RI1). Briefly: qHTS assay to identify small molecule antagonists of the farnesoid-X-receptor (FXR) signaling pathway (AID 743217; active means well fitted inhibition curve with a large enough effect in the signal ratio in the repeat runs, not every such curve was filed as active; the % refers to the signal ratio). In outline: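 FXR-UAS-bla HEK 293T cells (beta-lactamase reporter) given compound plus chenodeoxycholic acid (50 uM final), 16 h at 37C. LiveBLAzer B/G FRET substrate added for 2 h at room temperature; fluorescence read.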

A short description of assay [18]: qHTS assay to identify small molecule agonists of the vitamin D receptor (VDR) signaling pathway - cell viability counter screen (AID 743224; active means well fitted curve in the direction sought with a large enough effect in the repeat runs; an effect the other way counts as inactive or inconclusive). In outline: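 VDR-bla cells, 4 h after plating, exposed to compounds for 16 h at 37C; viability then read in the same wells as CellTiter-Glo luminescence after 30 min at room temperature, following the bla FRET read.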
Assay [19] in a line: qHTS assay to identify small molecule antagonists of the retinoid-related orphan receptor gamma (ROR-gamma) signaling pathway - cell viability counter screen (AID 1159520; active means well fitted curve in the direction sought with a large enough effect in the repeat runs; an effect the other way counts as inactive or inconclusive; further: nearly all actives have a fitted effect of over 50% in size). In outline:
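Tet-on ROR gamma CHO cells (1,000/well) were plated 4 hr, given compounds in DMSO for 2 hr at 37 C, then induced with 1 uM final doxycycline for 16 hr. Viability was read as ATP by CellTiter-Glo luminescence after 30 min.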

The target in assay [20] is Nuclear receptor ROR-gamma (Homo sapiens) (UniProt P51449). Briefly: qHTS assay to identify small molecule antagonists of the retinoid-related orphan receptor gamma (ROR-gamma) signaling pathway (AID 1159521; active means well fitted curve in the direction sought with a large enough effect in the repeat runs; an effect the other way counts as inactive or inconclusive). In outline:
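RORγ antagonism is scored from reduced reporter luminescence in Tet-on CHO cells. Induction used 1 uM final doxycycline hyclate for 16 h at 37 C, following a 2 h compound exposure.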

Inconclusive results are not listed. Values without a mark were called inactive. Active and inactive are the calls of the source. Unless noted, the call rests on the fitted dose curve.

Vitamin D3 receptor (Homo sapiens), sequence (P11473 whole entry, looked up): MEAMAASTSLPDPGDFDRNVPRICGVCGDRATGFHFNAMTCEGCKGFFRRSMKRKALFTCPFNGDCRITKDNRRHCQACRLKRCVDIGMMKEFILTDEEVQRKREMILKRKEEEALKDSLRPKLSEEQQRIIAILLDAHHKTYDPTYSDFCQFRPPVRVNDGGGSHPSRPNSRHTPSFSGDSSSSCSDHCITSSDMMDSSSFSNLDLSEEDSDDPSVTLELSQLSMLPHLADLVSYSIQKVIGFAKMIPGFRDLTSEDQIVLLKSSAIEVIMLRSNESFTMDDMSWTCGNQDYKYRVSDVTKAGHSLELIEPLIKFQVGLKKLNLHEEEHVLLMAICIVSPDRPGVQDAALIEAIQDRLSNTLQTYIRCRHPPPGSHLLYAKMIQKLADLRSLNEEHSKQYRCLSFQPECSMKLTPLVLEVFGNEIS
Peroxisome proliferator-activated receptor delta (Homo sapiens), sequence (Q03181 whole entry, looked up): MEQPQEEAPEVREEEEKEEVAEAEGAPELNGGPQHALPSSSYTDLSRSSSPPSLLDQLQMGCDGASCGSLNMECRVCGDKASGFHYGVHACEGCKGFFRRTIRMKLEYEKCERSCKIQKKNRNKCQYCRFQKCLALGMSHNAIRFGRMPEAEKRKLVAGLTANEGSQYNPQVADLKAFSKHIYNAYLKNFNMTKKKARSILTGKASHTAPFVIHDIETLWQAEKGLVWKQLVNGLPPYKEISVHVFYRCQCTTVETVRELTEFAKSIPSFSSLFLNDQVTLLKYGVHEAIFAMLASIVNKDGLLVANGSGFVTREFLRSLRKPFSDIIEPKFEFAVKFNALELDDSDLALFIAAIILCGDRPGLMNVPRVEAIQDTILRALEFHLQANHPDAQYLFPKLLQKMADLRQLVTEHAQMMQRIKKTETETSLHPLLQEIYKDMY
Retinoic acid receptor RXR-alpha (Homo sapiens), sequence (P19793 whole entry, looked up): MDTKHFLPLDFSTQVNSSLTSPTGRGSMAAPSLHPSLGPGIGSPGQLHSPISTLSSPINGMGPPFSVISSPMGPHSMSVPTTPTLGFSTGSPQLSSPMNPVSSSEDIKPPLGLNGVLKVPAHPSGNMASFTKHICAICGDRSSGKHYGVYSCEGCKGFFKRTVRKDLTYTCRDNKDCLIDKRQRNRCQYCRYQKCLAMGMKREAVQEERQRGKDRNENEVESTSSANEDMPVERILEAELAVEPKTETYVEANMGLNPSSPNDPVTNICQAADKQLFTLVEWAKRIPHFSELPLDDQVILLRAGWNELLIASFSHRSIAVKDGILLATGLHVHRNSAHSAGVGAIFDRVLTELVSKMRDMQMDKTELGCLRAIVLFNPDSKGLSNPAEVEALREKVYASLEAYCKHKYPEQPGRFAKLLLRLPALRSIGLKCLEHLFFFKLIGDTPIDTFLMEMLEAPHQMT

Regarding `CNC(=O)Oc1ccccc1C1OCCO1`, the outcome in assay [1], in assay [2], in assay [3], in assay [5], in assay [6] and in assay [7] was inactive. In addition, the molecule was classed as inactive in assay [8], in assay [9], in [10], in assay [11], in assay [12] and in assay [15]. Moreover, the Potency result in assay [4], in assay [13], in assay [14] and in [16] was “inactive” each time.
On to `O=[N+]([O-])c1cccc2cccnc12`, for which the result in [2], in assay [3], in [5], in [6], in assay [7] and in assay [8] was inactive. Also, the outcome in assay [9], in assay [10], in assay [11], in assay [12] and in assay [15] was inactive. The Potency result in assay [17], in [18], in assay [13], in assay [19] and in assay [14] was “inactive” each time.
In the case of `CCN(CC)c1nc(C)cc(OP(=S)(OC)OC)n1`, the molecule was classed as inactive in [1], in [2], in assay [3], in assay [6], in assay [7] and in assay [9]. Further, the molecule was called inactive in assay [10], in assay [11] and in assay [12]. For the same molecule, the Potency entry in assay [18], in assay [13], in assay [20], in assay [14] and in assay [16] was “inactive” throughout.
`CCC(=O)C(CCN(C)C)(c1ccccc1)c1ccccc1`: the outcome in [2], in assay [3], in [6], in [7], in assay [9] and in [10] was inactive. Also, the result in assay [11] and in assay [12] was inactive. Moreover, the Potency result in assay [4], in assay [13], in assay [19], in [14] and in assay [16] was “inactive” in each case.
With `CCS(=O)(=O)C(C)(C)S(=O)(=O)CC`, the molecule was classed as inactive in assay [2], in assay [5], in assay [6], in [7], in [9] and in assay [10]. Also, the result in assay [11], in assay [12] and in assay [15] was inactive. The Potency result in assay [4], in [18], in assay [13], in assay [20], in [14] and in [16] was “inactive” in each case.
In the case of `O=C(O)C(Br)CBr` (stereo not drawn), the call in assay [2], in [3], in [6], in assay [9], in assay [10] and in [11] was inactive. In addition, the Potency result in assay [4], in [18], in assay [13], in [19], in assay [20] and in assay [14] was “inactive” in each case. Besides, in assay [16], the Potency was 9.94 µM (active).
`CCCCc1c(C)nc(NCC)[nH]c1=O`: the outcome in assay [1], in assay [2], in [3], in assay [6], in assay [7] and in [9] was inactive. The result in assay [10], in assay [11] and in assay [15] was inactive. In addition, the Potency result in assay [4], in [18], in assay [13], in assay [19], in [14] and in assay [16] was “inactive” in each case.
As to `CCCCP(CCCC)CCCC`, the molecule was classed as inactive in assay [1], in assay [2], in assay [3], in assay [6], in assay [7] and in assay [9]. Moreover, the molecule was classed as inactive in [11], in [12] and in [15]. The Potency result in assay [17], in assay [4], in assay [13], in [19], in assay [20] and in [14] was “inactive” throughout. For the same molecule, in [16], the Potency entry is “inactive”.
